High-throughput results (PubChem BioAssay)
Sfp inh = qHTS Assay for Inhibitors of Bacillus subtilis Sfp phosphopantetheinyl transferase (PPTase). 4'-phosphopantetheinyl transferase ffp (Bacillus subtilis), Q9F4F7. Biochemical Sfp PPTase activity, qHTS. Potency, µM, inactives show largest response in the series, negative = inhibition, usual class: inhibitors. 310,000 compounds, 3.5% hits;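 also: the enzyme is Sfp with the accession as filed and its product quenches rhodamine fluorescence; 0% = enzyme reaction without inhibitor and -100% = no enzyme wells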
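After 15 min at room temperature with compound, 15 nM Sfp received 5 uM rhodamine-CoA plus 12.5 uM BHQ-2-ybbR (50 mM Hepes pH 7.6, 10 mM MgCl2). Rate came from the fluorescence difference over 30 min, ex 525/em 598 nm.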
KDM4E inh = qHTS Assay for Inhibitors of Human Jumonji Domain Containing 2E (JMJD2E) | Lysine-specific demethylase 4E (Homo sapiens), B2RXH2 | JMJD2E catalytic domain, FDH-coupled NADH fluorescence (FDH is formaldehyde dehydrogenase) | Potency, µM (doses to about 57.1 µM), inactives show at the top dose activity change, negative = inhibition, actives largely listed as inhibitors | 230,000 compounds, 1.6% hits | AID 2147, 2009; active = well fitted inhibition curve with a large enough effect, not every such curve was filed as active; inconclusive = small, poorly fitted or top-dose-only effect, or another doubt; inactive = no such curve, though single readings can be large or run the other way;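 also: 0% = wells with enzyme and -100% = buffer wells without enzyme; nearly all actives have a fitted effect of over 50% in size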
Epigenetic reg = Quantitative High-Throughput Screen for Regulators of Epigenetic Control; AID 1865, 2009; Potency, µM (titrated, usually from 53.9 µM), without a hit: top-dose GFP activation, hits mostly activators; 280,000 compounds, 0.2% hits; murine LDR cells, GFP reporter derepression, 30 h; also: % of control where 0% means no effect; nearly all actives have a fitted effect of over 60% in size
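Readout is the number of GFP-expressing murine LDR cells, counted by cytometry following washing. Cells were treated with compound for 30 h at 37 C; the stably integrated CMV-GFP locus is normally silent.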
NPSR antagonist = qHTS Assay for Antagonists of the Neuropeptide S Receptor: cAMP Signal Transduction; CHO-NPSR cells, cAMP TR-FRET, antagonist mode; 220,000 compounds, 1% hits; Potency, µM (top dose mostly 38.3 µM), for inactives: at the highest dose activity change, negative = inhibition, usual class: inhibitors; Q6W5P4; AID 1461, 2008; also: % is scaled to controls: 0 for no effect and ±100 for the full control effect; nearly all actives have a fitted effect of over 50% in size
IMPase Li cell = qHTS Assay for Identifying the Cell-Membrane Permeable IMPase Inhibitors: Potentiation with Lithium; 210,000 compounds, 0.35% hits; CHO-M1 cells, IP1 TR-FRET (IP-One), carbachol + lithium; Potency, µM (highest dose often 59.4 µM), for the others: at the top dose activity, negative = IMPase inhibition, actives largely listed as inhibitors;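 also: IP1 builds up when IMPase is blocked and the TR-FRET signal falls; plate controls were basal vehicle for no effect and high inhibitor control for full effect; nearly all actives have a fitted effect of over 50% in size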
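Lithium-sensitised IP1 accumulation assay; M1-expressing CHO cells treated 30 min at 37C with compound. Competitive antibody detection by time-resolved FRET followed a 10 min room-temperature lysis step.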
KAT2A inh = qHTS Assay for Inhibitors of GCN5L2; Histone acetyltransferase KAT2A (Homo sapiens), Q92830; GCN5L2 HAT assay, ThioGlo1 CoA-SH fluorescence; Potency, µM (doses to about 58.9 µM), for the others: at the top dose activity change, negative = inhibition, most hits filed as inhibitors; 390,000 compounds, 0.21% hits; also: % is scaled to controls: 0 for no effect and ±100 for the full control effect
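GCN5L2 (20 nM) in 50mM HEPES pH 7.5, 0.1mM EDTA, 0.01% Tween-20 preincubated 15 min with compounds at room temperature. Reaction started with H3(1-25) 75uM, acetyl-CoA 70uM, ThioGlo1 50uM; CoA-thiol fluorescence (Ex340/Em540) read at 0 and 20 min.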
The depositor's hits bear a star; ? = inconclusive; · = no result shown; ! = a repeat was not active; [ ] = remark or other dose. Sampled rows, rich in hits. Any-hit rate of the full collection: about 3.6%. Unless noted, calls follow the shape of the dose curve; as a rule, active = well fitted curve in the direction sought with a large enough effect; inconclusive = small, poorly fitted or top-dose-only effect, or another doubt; inactive = no such curve, though single readings can be large; an effect the other way counts as inactive or inconclusive. Potency is read from the fitted curve at half-maximal effect.

SMILES	Sfp inh	KDM4E inh	Epigenetic reg	NPSR antagonist	IMPase Li cell	KAT2A inh
COC(=O)C1=C[C@@H](C(=O)OC)[C@@H]2C3=C(C(=O)[C@@]2(C)NC(=O)c2ccccc2)[C@H](C)[C@@H]2C(=O)N(Cc4ccccc4)C(=O)[C@@H]2[C@@H]3C1	7%	·	·	·	·	·
Cc1nc2cnc(N3CCOCC3)nc2n(CCc2ccccc2)c1=O	20%	·	·	·	-8%	-14%
COc1cccc(C2C(C)CCC3C(=O)N(C)C(C(C)C)C(=O)N32)c1 (stereo unspecified)	1%	·	0%[10.1 µM]	·	·	·
CCOCCCNC(=O)/C(C#N)=C/c1ccc(Cl)c([N+](=O)[O-])c1	6%	20µM*	13%	-26%	?	-10%
NC[C@@H](O)c1ccc(O)c(O)c1	?	3.5µM*	4%	·	10%	0%
O=C(Nc1ccc2c(c1)CCC2)C1CCN(c2c3c(nc4ncnn24)CCC3)CC1	9%	7%	-2%	-6%[46.1 µM]	-5%[38.3 µM]	-5%
COc1cc(/C=C2\SC(=O)N(CCNC(=O)c3sc4cc(F)ccc4c3Cl)C2=O)cc(OC)c1OC	-9%	4%	18µM*	?	50%	-12%
CCN(CC)c1ccc(/C=C(\C#N)c2nc(-c3cccs3)c(NC(C)=O)s2)cc1	?	-6%	1.6µM*	-26%[46.1 µM]	·	-3%
O=C1C(Cl)=C(NCCN2CCOCC2)C(=O)c2ncccc21	-2%	29%	4%	·	38%	-6%
Cc1c(N2C(=O)CS/C2=N\N=C\c2ccc(Br)cc2)c(=O)n(-c2ccccc2)n1C	7%	7%	1%	-14%[46.1 µM]	-4%[38.3 µM]	1.6µM*
O=C(CSc1ncnc2nc[nH]c12)c1ccc([N+](=O)[O-])cc1	45µM*	-22%	0%	-6%	·	-2%
COc1ccc(Cl)cc1N1C(=O)CN(Cc2cc(OC)c(OC)c(OC)c2)C1=S	50µM*	·	·	·	·	-3%
CC(=O)n1cc([C@@H]2C=C(C(=O)NCc3ccccc3)O[C@H](OCc3ccc(CO)cc3)C2)c2ccccc21	15%	10µM*	?	-44%	·	-5%
Cc1nnc(N/N=C/c2cc(C)n(-c3ccc(F)cc3)c2C)n1N	45µM*	?	-2%	27%	5%	-3%
CCOC(=O)c1ccc(S(=O)(=O)Nc2nc3cc(S(=O)(=O)NC4=NCCCCC4)ccc3s2)cc1	28µM*	-23%	0%	8%	2%	-12%
COc1ccc(CCN2C(=O)/C(=C\c3ccco3)SC2=S)cc1OC	18µM*	-13%	14%	-14%	12%	?
COc1ccc(CCNC(=O)C(=O)NCC(c2ccco2)S(=O)(=O)c2ccc(F)cc2)cc1 (stereo unspecified)	·	·	3%	·	·	6%
CCCCCCCCCCCCCC[N+](C)(C)C	11µM*	·	·	·	·	-4%
CC(C)(C)C1CCc2c(sc3c2C(=O)NC(c2ccco2)N3)C1 (stereo unspecified)	56µM*	?	2%	-13%[46.1 µM]	5%	-4%
COc1ccc(C2CC(=O)N(CC(=O)NCC3CCCO3)c3ccccc3S2)cc1 (stereo unspecified)	6%	3%	1%	-1%	4%	1%
CN1CCN(C(c2ccccn2)c2cc(Cl)c3cccnc3c2O)CC1 (stereo unspecified)	32µM*	25µM*	0%	-33%	9%	-16%
Cc1ccccc1NC(=S)c1ccc2ccccc2n1	28µM*	·	·	·	·	-12%
CC(C)[C@H](NC(=O)[C@H](CCCCN)NC(=O)[C@@H](NC(=O)[C@@H]1CCCN1C(=O)[C@H](CCCN=C(N)N)NC(=O)[C@H](CCCN=C(N)N)NC(=O)[C@H](CCCCN)NC(=O)[C@H](CCCCN)NC(=O)CNC(=O)[C@@H](NC(=O)[C@@H]1CCCN1C(=O)[C@@H](N)CCCCN)C(C)C)C(C)C)C(=O)N[C@@H](Cc1ccc(O)cc1)C(=O)N1CCC[C@H]1C(=O)O	0%	·	·	·	·	0%
COc1cc(C(=S)N2CCOCC2)cc(OC)c1OC	50µM*!	9%	-1%	13%	·	-1%
O=C1NC(c2cccs2)Nc2ccccc21 (stereo unspecified)	4%	?	-1%	2%[46.1 µM]	-3%[38.3 µM]	-7%
SMILES	Sfp inh	KDM4E inh	Epigenetic reg	NPSR antagonist	IMPase Li cell	KAT2A inh
COc1ccc(NC(=O)N2c3ccc(OC)cc3C(C)=CC2(C)C)cc1	20µM*	?	19%	-2%	4%	-7%
Cc1cc(C)c2nc(N(CCCN(C)C)C(=O)c3ccc4c(c3)CCCC4)sc2c1	·	·	·	·	·	2%
CNC(=O)C(=O)Nc1c(O)c2ccccc2[nH]c1=O	22µM*	-27%	2%	4%	·	?
O=C(NC(NC1CCS(=O)(=O)C1)C(=O)c1cccs1)c1ccccc1 (stereo unspecified)	11%	0%	0%	5%[46.1 µM]	19%[38.3 µM]	-2%
Cn1c(N)c(C(=O)Nc2ccc(-c3ccccc3)cc2)sc1=S	3.2µM*	6%	0%	?	·	-21%
CC(C)=CCC/C(C)=C/CO/N=C1/C[C@@H](O)[C@@H](O)[C@@H]2[C@@H]3C(=O)N(Cc4ccc5c(c4)OCO5)C(=O)[C@H]3CC[C@H]12	17%	·	0%[10.1 µM]	·	·	·
CSCCC=O	·	·	·	·	8%	·
CC(C)=CCC/C(C)=C/CO/N=C1/C[C@@H](O)[C@@H](O)[C@@H]2[C@@H]3C(=O)N(Cc4ccc5c(c4)OCO5)C(=O)[C@H]3CC[C@@H]12	-2%	·	5%[10.1 µM]	·	·	·
Cc1cccc(-c2[nH]c(C(C)(C)C)nc2-c2ccc3nccnc3c2)n1	·	·	·	·	·	-9%
CC(C)(C)OC(=O)N[C@@H](Cc1ccccc1)c1nnc(S(=O)(=O)Cc2ccccc2)o1	8.9µM*	0%	2%	?	31%[38.3 µM]	31%
Cc1ccc(N/C(N)=N/c2nc(C)cc(N3CCCCC3)n2)c(C)c1	-6%	9%	?	10µM*	24%	0%
COc1ccccc1-c1cn[nH]c(=S)n1	45µM*	-26%	-1%	-9%[46.1 µM]	8%	-16%
CCc1oc2ccccc2c1C(=O)c1cc(I)c(O)c(I)c1	40µM*	·	·	·	·	8.9µM*
C#CCSc1nccc(-c2nn(-c3ccc(C)cc3)ccc2=O)n1	79µM*	?	2%	2%[46.1 µM]	25%[38.3 µM]	-11%
